# Bioassay records: PubChem BioAssay, NMMLSC
# A selection: hits, their analogues and other compounds. The true share with any hit is near 3.5%.
# BoNT-A LC inh2 – blocks Botulinum neurotoxin A light chain protease; multiplex microsphere protease substrate cleavage, flow cytometry; inhibition, % at 10 µM; 360,000 tested, 0.17% active; also: plate controls were buffer without enzyme for full effect and enzyme alone for no effect
# Bead autofluor – flagged as autofluorescent in microsphere protease counterscreen; compound autofluorescence counterscreen, microsphere flow cytometry; active compounds read high; AID 624483; fluorescence intensity (concentration not given with the values); 360,000 tested, 3.1% active; in the data active = fluorescence intensity above about 16000; inconclusive = no clear call, values can overlap the other calls
# Anthrax LF inh2 – anthrax lethal factor protease inhibition | multiplex microsphere protease cleavage assay, LF | P15917 | 360,000 tested, 0.12% active | inhibition, % at 10 µM | AID 588501; also: plate controls were buffer without enzyme for full effect and enzyme alone for no effect
# BoNT F protease – inhibitors of Botulinum neurotoxin F light chain protease; Multiplex microsphere protease cleavage assay, flow cytometry; inhibition, % at 10 µM; 360,000 tested, 0.22% active; in the data active = inhibition above about 35%, passing the limit was not always enough; inconclusive = no clear call, values can overlap the other calls; also: plate controls were buffer without enzyme for full effect and enzyme alone for no effect
# * marks the source's active call; other numbers are inactive results; ? = inconclusive. Rule as the data show it, unless noted: active = inhibition above about 30%; inconclusive = no clear call, values can overlap the other calls; inactive = below that.
SMILES,BoNT-A LC inh2,Bead autofluor,Anthrax LF inh2,BoNT F protease
Cc1cc(NC(=O)CSCC(=O)Nc2cccc(S(=O)(=O)N3CCCCCC3)c2)no1,-1,5295,0,4
CCOC(=O)c1c(NC(=O)COC(=O)c2ccccn2)sc(C(=O)N(C)C)c1C,-4,?,0,1
CC(=O)c1ccc(NC(=O)C2CC(c3ccc(F)cc3)=NO2)cc1 (centres undefined),-1,23509*,-2,-3
Cc1cc(C)c(C)c(S(=O)(=O)N2CCN(Cc3nc4ccccc4[nH]3)CC2)c1C,?,22533*,-1,2
CCC(NS(=O)(=O)c1ccc(OC)cc1)C(=O)O (centres undefined),1,8701,12,7
C=C1N(CCCCCC(=O)O)C(=O)OC12CCCCC2,1,22385*,2,1
O=c1c(C(c2ccc(F)cc2)c2c(O)nc3n(c2=O)CCS3)c(O)nc2n1CCS2,4,4410,10,?
COc1ccc(CCNC(=O)C2CCCN(S(=O)(=O)c3ccccc3)C2)cc1 (centres undefined),1,5316,0,-2
O=C(Nc1ccon1)c1ccccc1Cl,0,8322,3,4
CCOC(=O)CC(/C(C)=N\O)c1ccccc1 (centres undefined),-5,21192*,1,-5
COc1ccc(CCn2c(O)c(C=NCCN3CCCCC3)c(=O)[nH]c2=O)cc1OC,4,20570*,2,6
N#CCC(=O)N/N=C\c1cc(Br)ccc1OC/C=C/c1ccccc1,0,5742,-2,-2
Cc1cc(C)c(S(=O)(=O)N2CCOC2CNC(=O)C(=O)NCc2ccncc2)c(C)c1 (centres undefined),-1,5464,-2,-10
COc1cc(OC)c(NC(=O)c2cc3ccccc3cc2O)cc1Cl,0,2789,4,-2
COc1ccc(-c2cc(-c3ccc(OC)cc3)nc(-c3ccc4c(c3)NC(=O)CO4)c2)cc1,-2,23016*,-4,-3
O[C@@H]1CN(CC2CCCCC2)[C@@H](c2ccccc2)C[C@H]1n1cc(-c2ccc(F)cc2)nn1,-1,5124,-3,0
O=C(OCc1ccccc1)N1CCC2CC1c1c2cccc1N1CCOCC1 (centres undefined),-1,4406,-10,-8
COc1ccc(-n2c(=S)[nH]c3cc(C(=O)NCc4ccco4)ccc3c2=O)cc1OC,0,4604,1,?
Cc1c(Cl)cccc1Nc1ccccc1C(=O)O,-1,4019,-2,6
CN(Cc1ccccc1)C(=O)C1(C)CCN1C(=O)Cc1ccc(Cl)cc1Cl (centres undefined),0,2933,2,-2
O=C(Nc1nc2ccccc2s1)c1ccccc1,-1,4130,-4,0
CC(C)(C)c1cc(NC(=O)c2ccco2)no1,1,5608,0,-2
O=C(Cc1cccs1)Nc1nc2c(s1)CCCC2,-3,17280*,-2,-6
Cc1nonc1OCC(C)(COc1nonc1C)NC(=O)c1ccccc1,3,21066*,1,7
CC(=O)C1=C(O)C(=O)N(c2ccc(Br)cc2)C1c1cccc([N+](=O)[O-])c1 (centres undefined),2,4433,-10,?
SMILES,BoNT-A LC inh2,Bead autofluor,Anthrax LF inh2,BoNT F protease
CCn1c(C(=O)NCCCc2ccccc2)cc2sccc21,1,2390,0,-3
O=C(OCc1ccc(Cl)cc1)c1cccnc1Cl,-1,4840,0,-5
Clc1ccccc1OCCCCn1ccnc1,0,11053,-3,-8
COc1ccc(OC)c(/C=C2\SC(=S)N(Cc3cccnc3)C2=O)c1,42*,3135,21,13
CCc1cccc(NC(=S)N(CCOC)C(C)c2ccco2)c1 (centres undefined),0,5498,12,-4
O=C(c1nsc(Cl)c1Cl)N1CCCCC1,0,20635*,-1,0
CCOC(=O)C(=CNc1cc(C)ccc1C)C(=O)OCC,-3,17727*,-3,-6
COc1ccccc1C(=O)Nc1c(C)n(C)n(-c2ccccc2)c1=O,-1,22949*,0,-1
Cn1c(SCC(=O)Nc2ccccc2F)nnc1-c1ccc(S(=O)(=O)N2CCOCC2)cc1,5,14730,0,5
O=C(c1ccc([N+](=O)[O-])cc1)N(Cc1ccc(Cl)cc1)N1C(=O)CCCC1=O,-5,17414*,-2,-6
CC(=O)NC(Cc1ccccc1)C(=O)NC1CCN(C(=O)c2cnccn2)CC1 (centres undefined),?,16732*,-1,-1
CCCCCOC(=O)c1c(N)n(CCOC)c2nc3ccccc3nc12,1,20661*,1,-2
COc1cc(CNn2nnnc2N)ccc1OCC(=O)NC(C)(C)C,1,23140*,-1,-1
CCOc1cc(NC(=O)c2ccco2)c(OCC)cc1NC(=O)CCC(=O)NCc1cccnc1,2,19666*,-3,0
COc1ccc(N2C(=O)CSC2c2ccc3c(c2)OCO3)c(OC)c1 (centres undefined),-1,4172,-4,1
Cc1ccnc(N2CCC(C(=O)NCc3ccc(F)cc3)CC2)n1,0,4828,3,-2
O=C1COc2ccc(OCc3ccc(F)cc3)cc21,-2,23249*,-1,0
O=C(O)c1cc(N/N=C/c2ccc3c(c2)OCO3)ccc1Cl,1,4708,0,-3
COc1ccc(-c2cc(=O)oc3cc4occ(C)c4cc23)cc1,1,22808*,-2,1
O=C(NCCCN1CCCC1=O)c1nnc(Cc2c(F)cccc2Cl)o1,?,22538*,0,-1
CN(c1cccc(NC(=O)Nc2cccc(Cl)c2)c1)S(C)(=O)=O,0,4253,5,7
O=C(CCN1CCN(CCO)CC1)Nc1ccc(OCc2ccccc2)cc1,2,19226*,3,2
Cc1occc1C(=O)N1CCN(C(c2ccccc2)c2ccccc2)CC1,-1,22960*,-1,-1
O=C(NCCC(=O)N1CCN(c2ccc(F)cc2)CC1)c1ccco1,0,5858,2,10
O/N=C/c1ccc2ccccc2n1,-2,3713,-10,41*
SMILES,BoNT-A LC inh2,Bead autofluor,Anthrax LF inh2,BoNT F protease
Cc1ccc(NC(=O)CN(C)C(=O)COC(=O)c2nc3nccc(C)n3n2)cc1,-1,3183,-8,-5
Cn1c(CN2CCOCC2)c(C#N)c2ccccc21,8,17523*,-8,10
CCCCNC(=S)NNC(=O)c1ccco1,0,16637*,-2,0
CCOC(=O)CSc1nc2ccccc2n1CC(=O)NC(C)(C)C,-3,21055*,-1,-4
O=C(CSc1ncn(-c2ccccc2)n1)Nc1nc2c(s1)CCCC2,0,10119,-1,-2
Cc1csc(=O)n1CC(=O)OCC(=O)Nc1cc(Cl)ccc1[N+](=O)[O-],9,3813,2,15
COc1ccc2nc(NC(=O)CCN3C(=O)c4ccccc4C3=O)sc2c1,?,16754*,0,-3
O=C(Nc1ccccc1N1CCOCC1)c1ccc(N2CCOCC2)c([N+](=O)[O-])c1,1,4372,-2,8
C=C(C)CSc1nc2sc3c(c2c(=O)n1-c1ccccc1)CCN(C)C3,37*,4836,16,9
Cc1ccc(CC(=O)Nc2nccs2)cc1,0,3295,4,0
Cc1ccc(NC(=O)Nc2ccc(F)c(Cl)c2)cc1,0,5882,-13,-4
